# Results: ChEMBL document CHEMBL3988442, “University of Dundee, Small-Polar-MMV Screening Library” (2021)
# Organism: Homo sapiens
# Test: To identify inhibition of the IFN signalling (Jak-Stat) pathway via expression of an eGFP reporter gene under the control of an IFN-stimulated response element (ISRE) containing MxA promoter.
# Assay type: functional
# Set-up: scale not given: direction of the effect not stated beside the values
# Details: 30 µM
row,Compound,Percent Effect
1,Cc1cccc(CN2C(=O)CCC23CCN(Cc2cccn2C)CC3)n1,23.5%
2,CCC(=O)N1CCCC1c1nccnc1Nc1nc(C)cc(C)n1 (stereo not drawn),6.52%
3,CNc1cncc(C2CCCN2Cc2c[nH]cn2)n1 (stereo not drawn),5.77%
4,Cc1cc(C)n(CC2CN(Cc3nc(-c4ccco4)no3)CCO2)n1 (stereo not drawn),12.5%
5,CCCc1nc(C)c(C(=O)NCCN2CCN(CC)CC2)s1,5.53%
6,Fc1cnc(N2CCOCC3(CCCN(c4nncs4)C3)C2)nc1 (stereo not drawn),-23.8%
7,O=C(c1ccccn1)N1Cc2nccn2CC(CN2CCOCC2)C1 (stereo not drawn),4.82%
8,COC(=O)c1cccn1C1CCN(Cc2ccccc2)CC1,16.2%
9,CCOC1CCCN(C(=O)c2sccc2-n2cnnn2)C1 (stereo not drawn),21.5%
10,CN(C)CC1CN(Cc2coc(-c3ccccc3Cl)n2)CCO1 (stereo not drawn),3.83%
11,CCc1cc(O)nc(C2CCCN2C(=O)c2cccnc2)n1 (stereo not drawn),13%
12,CC(Cn1cccn1)NC(=O)Cc1cccs1 (stereo not drawn),28.8%
13,COc1ccc(F)cc1C(=O)N(C)Cc1cc(C)on1,21.1%
14,CNc1cc(N2CCCC2CNCc2cnc(C)cn2)ncn1 (stereo not drawn),21.4%
15,CN(Cc1ccco1)[C@@H]1CN(Cc2ccc(F)cc2)C[C@@H]2CCCO[C@@H]21,-5.78%
16,CC(C)(O)CN1CCN(C(=O)c2cccnc2O)CC1,-4.14%
17,O=C(N1CCCC1)N1CCC2(CCCN(CCOc3ccccc3)C2)C1 (stereo not drawn),15.5%
18,CC(C(=O)N1CCCC1)N1CCC(c2nccn2Cc2cscn2)CC1 (stereo not drawn),3.46%
19,Cc1ccc(NC2CCN(C(=O)c3cccc4ncccc34)CC2)nn1,9.09%
20,COc1cc(CNCc2ccc(NC(=O)NC(C)C)cc2)cc(OC)c1,33.6%

row,Compound,Percent Effect
1,O=C(c1cnco1)N1CCCC(Cc2nccs2)C1 (stereo not drawn),-17.7%
2,CCS(=O)(=O)N(C)CC(=O)Nc1ccc(Br)cn1,13.7%
3,Cn1cc(NC(=O)N2CCC(c3ccccc3)CC2)ccc1=O,23%
4,Cc1ncc(S(C)(=O)=O)c(C2CCCNC2)n1 (stereo not drawn),18.1%
5,COC(=O)COc1cccc(NS(=O)(=O)c2cc(C(=O)O)cs2)c1,22.9%
6,CC(C)c1cc(N2CCN(c3ccc(O)cc3)CC2)n2nccc2n1,0.905%
7,CC(=O)NC1CCCN(C(=O)NCc2cccnc2-n2cccn2)C1 (stereo not drawn),14.4%
8,Cc1noc(C)c1CN(C)C(=O)NC1CCN(c2ncccn2)CC1,13.1%
9,FC(F)(F)Cn1ccnc1CN1CCCC1c1noc(C2CC2)n1 (stereo not drawn),16.6%
10,NC[C@H]1CC[C@H](C(NC(=O)c2ccccc2)c2ccccn2)CC1 (stereo partly drawn),-1.97%
11,CCc1nc(C2CCCN2C(=O)CCCn2cccn2)no1 (stereo not drawn),4.76%
12,CN(C)CC1CN(Cc2nnc(-c3ccccc3Cl)o2)CCO1 (stereo not drawn),9.96%
13,c1csc(-c2nc(CN3CCn4c(nnc4C4CC4)C3)co2)c1,7.72%
14,CCNC(=O)[C@@H]1C[C@H](NC(=O)Cc2ccsc2)CN1Cc1ccc(C)o1,20.3%
15,CCOc1ncccc1NC(=O)NC1CCCN(c2ncccn2)C1 (stereo not drawn),8.06%
16,CC(=O)N1CCCC1c1csc(Nc2cnccn2)n1 (stereo not drawn),20%
17,CCOC1COC2(CCN(S(=O)(=O)c3cccc(F)c3)CC2)C1 (stereo not drawn),-2.83%
18,O=c1c2ccccc2nc2n1C(CSc1ccc(Cl)cc1Cl)CN2 (stereo not drawn),32.9%
19,c1ccc(OC2CCCC2)c(CNC2CCc3ncnn3C2)c1 (stereo not drawn),3.46%

# Molecular target: T1, Tyrosyl-tRNA synthetase, putative (Trypanosoma cruzi (strain CL Brener)) (UniProt Q4DSP6)
# T1 sequence (whole entry): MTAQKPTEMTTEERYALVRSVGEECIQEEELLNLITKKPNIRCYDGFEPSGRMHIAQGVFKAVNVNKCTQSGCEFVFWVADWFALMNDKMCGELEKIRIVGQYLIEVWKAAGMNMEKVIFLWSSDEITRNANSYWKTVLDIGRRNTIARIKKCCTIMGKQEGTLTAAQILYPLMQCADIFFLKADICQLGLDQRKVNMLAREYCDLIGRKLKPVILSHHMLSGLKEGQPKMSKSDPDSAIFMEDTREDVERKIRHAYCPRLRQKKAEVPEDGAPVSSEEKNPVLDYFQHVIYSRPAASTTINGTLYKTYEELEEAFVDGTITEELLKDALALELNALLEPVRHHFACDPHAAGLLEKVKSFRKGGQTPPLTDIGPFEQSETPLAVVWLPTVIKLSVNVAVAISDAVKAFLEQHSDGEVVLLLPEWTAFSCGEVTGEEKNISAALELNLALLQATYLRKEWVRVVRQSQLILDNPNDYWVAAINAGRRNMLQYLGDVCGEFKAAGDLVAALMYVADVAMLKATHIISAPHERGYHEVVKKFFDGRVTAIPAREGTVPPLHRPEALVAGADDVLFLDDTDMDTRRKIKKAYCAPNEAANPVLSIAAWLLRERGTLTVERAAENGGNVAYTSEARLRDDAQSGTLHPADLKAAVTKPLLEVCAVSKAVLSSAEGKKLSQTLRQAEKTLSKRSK
# Test: Trypanosoma cruzi tyrosyl tRNA synthetase (TcYRS) _High Tyrosine SOP; also: in the data most compounds retested in dose-response had high values
# Assay type: functional
# Set-up: scale not given: direction of the effect not stated beside the values
# Details: 30 µM
row,Compound,Percent Effect
1,Cc1cccc(CN2C(=O)CCC23CCN(Cc2cccn2C)CC3)n1,9.66%
2,CCC(=O)N1CCCC1c1nccnc1Nc1nc(C)cc(C)n1 (stereo not drawn),2.12%
3,CNc1cncc(C2CCCN2Cc2c[nH]cn2)n1 (stereo not drawn),5.29%
4,Cc1cc(C)n(CC2CN(Cc3nc(-c4ccco4)no3)CCO2)n1 (stereo not drawn),5.88%
5,CCCc1nc(C)c(C(=O)NCCN2CCN(CC)CC2)s1,6.86%
6,Fc1cnc(N2CCOCC3(CCCN(c4nncs4)C3)C2)nc1 (stereo not drawn),1.58%
7,O=C(c1ccccn1)N1Cc2nccn2CC(CN2CCOCC2)C1 (stereo not drawn),12.1%
8,COC(=O)c1cccn1C1CCN(Cc2ccccc2)CC1,3.92%
9,CCOC1CCCN(C(=O)c2sccc2-n2cnnn2)C1 (stereo not drawn),8.13%
10,CN(C)CC1CN(Cc2coc(-c3ccccc3Cl)n2)CCO1 (stereo not drawn),0.526%
11,CCc1cc(O)nc(C2CCCN2C(=O)c2cccnc2)n1 (stereo not drawn),0%
12,CC(Cn1cccn1)NC(=O)Cc1cccs1 (stereo not drawn),0.526%
13,COc1ccc(F)cc1C(=O)N(C)Cc1cc(C)on1,2.39%
14,CNc1cc(N2CCCC2CNCc2cnc(C)cn2)ncn1 (stereo not drawn),2.39%
15,CN(Cc1ccco1)[C@@H]1CN(Cc2ccc(F)cc2)C[C@@H]2CCCO[C@@H]21,3.68%
16,CC(C)(O)CN1CCN(C(=O)c2cccnc2O)CC1,1.44%
17,O=C(N1CCCC1)N1CCC2(CCCN(CCOc3ccccc3)C2)C1 (stereo not drawn),1.93%
18,CC(C(=O)N1CCCC1)N1CCC(c2nccn2Cc2cscn2)CC1 (stereo not drawn),6.92%
19,Cc1ccc(NC2CCN(C(=O)c3cccc4ncccc34)CC2)nn1,13.2%
20,COc1cc(CNCc2ccc(NC(=O)NC(C)C)cc2)cc(OC)c1,8.82%

row,Compound,Percent Effect
1,O=C(c1cnco1)N1CCCC(Cc2nccs2)C1 (stereo not drawn),7.41%
2,CCS(=O)(=O)N(C)CC(=O)Nc1ccc(Br)cn1,1.58%
3,Cn1cc(NC(=O)N2CCC(c3ccccc3)CC2)ccc1=O,0.478%
4,Cc1ncc(S(C)(=O)=O)c(C2CCCNC2)n1 (stereo not drawn),6.92%
5,COC(=O)COc1cccc(NS(=O)(=O)c2cc(C(=O)O)cs2)c1,1.44%
6,CC(C)c1cc(N2CCN(c3ccc(O)cc3)CC2)n2nccc2n1,27.1%
7,CC(=O)NC1CCCN(C(=O)NCc2cccnc2-n2cccn2)C1 (stereo not drawn),5.79%
8,Cc1noc(C)c1CN(C)C(=O)NC1CCN(c2ncccn2)CC1,5.26%
9,FC(F)(F)Cn1ccnc1CN1CCCC1c1noc(C2CC2)n1 (stereo not drawn),4.74%
10,NC[C@H]1CC[C@H](C(NC(=O)c2ccccc2)c2ccccn2)CC1 (stereo partly drawn),10.6%
11,CCc1nc(C2CCCN2C(=O)CCCn2cccn2)no1 (stereo not drawn),1.96%
12,CN(C)CC1CN(Cc2nnc(-c3ccccc3Cl)o2)CCO1 (stereo not drawn),-3.68%
13,c1csc(-c2nc(CN3CCn4c(nnc4C4CC4)C3)co2)c1,6.84%
14,CCNC(=O)[C@@H]1C[C@H](NC(=O)Cc2ccsc2)CN1Cc1ccc(C)o1,7.98%
15,CCOc1ncccc1NC(=O)NC1CCCN(c2ncccn2)C1 (stereo not drawn),11.8%
16,CC(=O)N1CCCC1c1csc(Nc2cnccn2)n1 (stereo not drawn),3.17%
17,CCOC1COC2(CCN(S(=O)(=O)c3cccc(F)c3)CC2)C1 (stereo not drawn),6.84%
18,O=c1c2ccccc2nc2n1C(CSc1ccc(Cl)cc1Cl)CN2 (stereo not drawn),1.93%
19,c1ccc(OC2CCCC2)c(CNC2CCc3ncnn3C2)c1 (stereo not drawn),6.22%
